# Publication PMC4336329 (PLoS ONE, 2015)
# The campaign covered roughly 310,000 compounds. About 14,000 (4.5%) showed an effect of 50% or more. Effects have a minus sign here. The sample as a whole holds a higher share of strong results than the screen did.
# Molecular target: human ether-à-go-go-related gene (hERG) potassium channel (human, UniProt Q12809)
# Test: primary screen, population patch clamp on CHO cells stably expressing hERG; higher = less effect of the substance
# 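Further: peak tail current of the secondary pulse compared with the same well before compound.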
# Sequence of human ether-à-go-go-related gene (hERG) potassium channel (Q12809 whole entry, looked up): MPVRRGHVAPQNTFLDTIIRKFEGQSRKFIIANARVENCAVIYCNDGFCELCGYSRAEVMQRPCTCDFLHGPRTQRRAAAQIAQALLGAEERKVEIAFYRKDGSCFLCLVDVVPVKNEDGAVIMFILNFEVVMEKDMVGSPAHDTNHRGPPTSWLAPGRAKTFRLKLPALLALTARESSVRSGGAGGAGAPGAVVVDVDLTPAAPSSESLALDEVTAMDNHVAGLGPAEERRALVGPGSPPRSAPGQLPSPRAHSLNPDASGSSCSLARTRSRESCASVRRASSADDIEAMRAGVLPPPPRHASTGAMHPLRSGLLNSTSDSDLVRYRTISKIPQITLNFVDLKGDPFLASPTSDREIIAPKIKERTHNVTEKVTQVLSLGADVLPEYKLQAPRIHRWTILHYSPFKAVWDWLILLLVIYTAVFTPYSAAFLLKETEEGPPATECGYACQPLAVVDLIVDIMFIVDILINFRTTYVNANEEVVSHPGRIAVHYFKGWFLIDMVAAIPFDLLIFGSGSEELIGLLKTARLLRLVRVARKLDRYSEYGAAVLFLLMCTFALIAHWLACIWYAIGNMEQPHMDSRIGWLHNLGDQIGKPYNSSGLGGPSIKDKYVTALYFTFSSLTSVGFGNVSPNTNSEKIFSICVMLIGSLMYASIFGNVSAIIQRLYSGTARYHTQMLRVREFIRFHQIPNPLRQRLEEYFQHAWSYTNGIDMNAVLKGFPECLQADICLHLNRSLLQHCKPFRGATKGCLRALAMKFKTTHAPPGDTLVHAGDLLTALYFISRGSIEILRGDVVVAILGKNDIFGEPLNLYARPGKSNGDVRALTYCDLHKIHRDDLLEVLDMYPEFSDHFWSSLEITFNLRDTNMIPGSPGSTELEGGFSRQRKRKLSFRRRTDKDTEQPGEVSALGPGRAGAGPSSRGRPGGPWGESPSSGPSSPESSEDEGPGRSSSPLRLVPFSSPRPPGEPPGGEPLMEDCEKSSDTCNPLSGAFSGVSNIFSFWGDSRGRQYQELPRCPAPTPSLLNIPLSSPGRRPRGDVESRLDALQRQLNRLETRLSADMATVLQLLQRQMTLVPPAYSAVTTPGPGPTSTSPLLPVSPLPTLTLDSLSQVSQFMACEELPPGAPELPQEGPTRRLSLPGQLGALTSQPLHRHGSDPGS
row,Structure (SMILES),"hERG current change (%, negative = inhibition) at 10uM"
1,O=c1sc2ccccc2c(N2CCCC2)c1[N+](=O)[O-],6.33%
2,Cc1ccc(C(=O)C2CCN(CC(=O)Nc3ccc4c(c3)OCCO4)CC2)cc1,-2.3%
3,COc1cccc(CNc2nc(-c3cccnc3)nc3ccccc23)c1,-15.6%
4,CC(=O)Nc1ccc(C(=O)CSc2nc3ccccc3n2CC(=O)N2CCCC2)cc1,11.1%
5,Cc1ccc(-c2cccc(OC(=O)c3ccccc3F)c2)cc1,5.02%
6,Cc1ccc(NC(=O)Cn2cnc3cc([N+](=O)[O-])ccc3c2=O)cc1,0.77%
7,COc1ccc(CN2CCN(Cc3ccc4ccccc4c3)CC2)cc1OC.O=C(O)C(=O)O,-67%
8,O=C(N/N=C\c1ccc2c(c1)OCO2)c1ccc(Cn2cc(Br)c([N+](=O)[O-])n2)o1,-8.65%
9,CN1CCN(c2ccc(N)c(N3CCN(C)CC3)c2)CC1,13.4%
10,COc1ccccc1NC(=S)NC(=O)C(C)(C)C,-9.31%
11,Nc1nc(-c2ccccc2)nc2sc3c(c12)CCCC3,11.7%
12,Cc1ccc(-n2cnc3scc(-c4cccs4)c3c2=O)cc1,3.67%
13,Cl.OCCNCc1c(OCc2ccc(Cl)cc2)ccc2ccccc12,-77.4%
14,Cc1c(NC(=O)c2cc(-c3ccc(Cl)cc3)on2)c(=O)n(-c2ccccc2)n1C,-55.1%
15,CCCn1c(NCc2cccc(OC)c2OC)nc2ccccc21,-13.9%
16,CCN(CC)CCNCc1cc(Cl)c(OCC(=O)Nc2ccccc2)c(OC)c1.Cl,-62.5%
17,Nc1c(C(=O)OC2CCCCC2)c2nc3ccccc3nc2n1CC1CCCO1 (stereo not drawn),-63.7%
18,CC(C)N(Cc1cn[nH]c1-c1ccc(-c2ccccc2)cc1)Cc1nccn1C,-71.9%
19,COc1ccccc1/C=C/C(=O)NCC(=O)N1CCC(N(C)C2CCCC2)CC1,-35%
20,C=CCn1c(SCC(=O)N2CCCC2=O)nc2sc(CC)cc2c1=O,-70.9%
21,Cc1ccc(C(=O)NC(=S)NCc2cccnc2)cc1,-7.52%

row,Structure (SMILES),"hERG current change (%, negative = inhibition) at 10uM"
1,CN(CCc1ccccn1)C(=O)c1cccnc1Oc1ccccc1,11.3%
2,COc1ccc(OC)c(-n2c(-c3cc(-c4ccco4)[nH]n3)n[nH]c2=S)c1,1.18%
3,Cc1ccccc1OCC(=O)NNC=O,22.9%
4,CCC(=O)NC(c1ccc(OC)cc1)c1c(O)ccc2ccccc12 (stereo not drawn),3.82%
5,CCc1ccc(OCC(=O)Nc2nnc(-c3ccco3)s2)cc1,11.5%
6,CN(C(=O)CSc1nc2cc(C(=O)O)ccc2c(=O)n1Cc1ccccc1)C1CCS(=O)(=O)C1 (stereo not drawn),37.8%
7,CCOC(=O)c1cnc2c(cnn2C)c1Oc1ccc(OC)cc1,-43%
8,Cc1ccc([N+](=O)[O-])cc1S(=O)(=O)N1CCN(C)CC1,0.51%
9,O=S(=O)(c1ccc(F)cc1)N1CCN(C(=S)NCc2ccccc2)CC1,13.8%
10,O=C(COc1ccc(Nc2ccccc2)cc1)Nc1ccncc1,-30.1%
11,CCOC(=O)C1(Cc2ccccc2)CCN(Cc2ccc(C)s2)CC1,-46%
12,Nc1nonc1-n1nncc1-c1ccccc1,1.98%
13,COc1ccc(C)cc1NC(=O)C(Sc1nnc2ccccn12)c1ccccc1 (stereo not drawn),-67.7%
14,Oc1ccccc1N1CCN(CC(O)COCc2ccccc2Cl)CC1 (stereo not drawn),-42%
15,CCc1ccc(NC(=O)CC2C(=O)N(c3ccc(C)cc3)C(=O)N2CCc2ccncc2)cc1 (stereo not drawn),-55.8%
16,Cc1ccc2c(c1)N(C(=O)CCC(=O)NCCCN1CCOCC1)CCO2,5.17%
17,O=C(CNC(=O)c1cc2c(n(-c3ccccc3)c1=O)CCCC2=O)c1ccccc1,-38.5%
18,NC(=O)C1CCN(CC(=O)Nc2ccccc2N2CCOCC2)CC1,3.15%
19,COCCn1c(SCC(=O)Nc2ccc(C(C)=O)cc2)nc2c([nH]c3ccccc32)c1=O,1.97%
20,COc1ccc(Nc2nc(NC(C)(C)C)nc(N3CCOCC3)n2)c(OC)c1,-25.3%
21,Br.O=S(=O)(c1ccc(-c2csc(Nc3ccc(Br)cc3)n2)cc1)N1CCCC1,10.2%

row,Structure (SMILES),"hERG current change (%, negative = inhibition) at 10uM"
1,CC(C)(C)c1ccccc1OCCN1CCCC1,-24.1%
2,CCOC(=O)CNS(=O)(=O)CCN1C(=O)c2ccccc2C1=O,1.65%
3,O=C(/C=C/c1ccc(Cl)cc1)N1CCN(c2ccc(Cl)cc2[N+](=O)[O-])CC1,-92.9%
4,FC(F)(F)c1cccc(Cc2noc(CN3CCCC(CN4CCCC4)C3)n2)c1 (stereo not drawn),-45.5%
5,COc1ccc(C(CC(=O)c2ccccc2)S(=O)(=O)c2ccc(C)cc2)cc1 (stereo not drawn),12.8%
6,O=C(NCCCN1CCCC1=O)c1cccc(C(F)(F)F)c1,-3%
7,CCOc1ccc(NC(=O)N2CCC(n3nnc4ccccc43)CC2)cc1,-15.4%
8,Clc1ccccc1OCCCCN1CCCCC1,-8.1%
9,CCOc1ccccc1N1C(=O)NC(=O)C(CCc2ccncc2)(CCc2ccncc2)C1=O,-29.6%
10,CCSc1nnc(NC(=O)Cc2ccccc2OC)s1,13%
11,CN(Cc1cnccn1)C(=O)CC1C(=O)NCCN1Cc1ccc(F)cc1Cl (stereo not drawn),20%
12,O=C(c1ccco1)N1CCN(C(=O)c2ccc(COc3ccc(Cl)cc3Cl)o2)CC1,-70.4%
13,COc1cc(Cl)c(CN2CCCC(CO)(Cc3ccccc3F)C2)cc1OC (stereo not drawn),-20.1%
14,O=C(NC1CCCC1)C1CCN(C(=O)c2cccc(Cl)c2)CC1,-6.41%
15,CCN(CC(=O)NCc1cccs1)C(=O)c1ccc(-c2cccc(C(F)(F)F)c2)o1,-82.3%
16,COc1ccc(OCC(=O)Nc2ccc(C(=O)Nc3ccccc3C(=O)O)cc2)cc1,23.2%
17,CC(Sc1nc2ccccc2c(=O)n1CC1CCCO1)C(=O)N(C)Cc1ccccc1 (stereo not drawn),-59.8%
18,O=C(CN1CCCC1)Nc1ccc([N+](=O)[O-])cc1,-22.6%
19,Cc1ccc(N2CC(O)Cn3c2nc2c3c(=O)[nH]c(=O)n2C)cc1 (stereo not drawn),13.3%
20,C=CCn1c(SCC(=O)Nc2ccc3c(c2)CCC3)nnc1-c1cccs1,-76.9%
21,CC1Cc2ccccc2N1c1ncnc(N)c1[N+](=O)[O-] (stereo not drawn),-24.2%

row,Structure (SMILES),"hERG current change (%, negative = inhibition) at 10uM"
1,Cc1ccc(F)cc1NC(=O)c1sc2ncn(CC(=O)N3CCN(c4ccccn4)CC3)c(=O)c2c1C,-5.06%
2,CC(Cc1n[nH]c(=S)o1)c1ccccc1 (stereo not drawn),20.7%
3,NC(=O)C[n+]1cccc2ccccc21.[I-],9.16%
4,C/C(CCc1ccc2c(c1)OCO2)=N\NC(=S)NC(C)C,-59.4%
5,CC(C)CC(c1nnnn1CCc1ccccc1)N1CCN(C(=O)c2ccco2)CC1 (stereo not drawn),-46.6%
6,CC(=O)Nc1ccc2c(c1)nc(CCN1CCN(c3ccccn3)CC1)n2C,18.6%
7,CCOC(=O)N1CCC(NC(=O)c2cc3c(-c4ccccc4F)nn(C)c3s2)CC1,13.5%
8,O=C(O)CC1NC(=O)N(c2ccc(Cl)cc2)C1=O (stereo not drawn),19.5%
9,O=C(Nc1cccc(S(=O)(=O)N2CCOCC2)c1)C(c1ccccc1)N1CCCCC1 (stereo not drawn),-37.9%
10,COc1cccc(-c2nn(CCC#N)cc2C(=O)Nc2ccccc2Cl)c1,5.09%
11,COc1ccc(N(CC(O)CN2CCCCC2)S(=O)(=O)c2ccc(C)cc2)cc1 (stereo not drawn),-78.6%
12,COc1cccc(COc2ccc3c(C)c(Cc4ccccc4)c(=O)oc3c2)c1,6.98%
13,O=C(NC1CC1)c1ccc(-c2nc3ccccc3s2)s1,10.7%
14,CCOc1ccc(C(=O)NC2CCN(C(=O)Nc3ccc(F)cc3)CC2)cc1,0.481%
15,O=C(/C=C/c1ccccc1Cl)c1ccccc(=O)c1O,-1.72%
16,Cc1ccc2c(c1)c1nnc(SCC(=O)N3CCN(c4ccc(F)cc4)CC3)nc1n2CC(=O)O,-63.1%
17,O=C(Nc1ccc(F)cc1)N1CCN(c2ccc3nnc(-c4ccc(F)cc4)n3n2)CC1,-73.5%
18,CCOc1ccc(/C=N/NC(=O)C2CC2)c(OCC)c1,2.21%
19,COc1ccc(S(=O)(=O)N2CCN(c3ccccc3OC)CC2)cc1C(=O)N1CCCCC1,7.51%
20,C/C=C(/C)C(=O)O[C@@H]1[C@H](OC(=O)C=C(C)C)c2c(ccc3ccc(=O)oc23)OC1(C)C,-0.258%
21,O=C(COc1ccc(Br)cc1)NCc1ccccn1,-8.53%
